Source: PubChem BioAssay (NCATS)
Unmarked numbers belong to inactive results. Calls follow the shape of the dose curve; as a rule, active = well fitted curve in the direction sought with a large enough effect; inconclusive = small, poorly fitted or top-dose-only effect, or another doubt; inactive = no such curve, though single readings can be large; an effect the other way counts as inactive or inconclusive. Records with an inconclusive call do not appear.

Target: Glucagon-like peptide 1 receptor (Homo sapiens) (UniProt P43220)
Sequence (P43220 whole entry, looked up): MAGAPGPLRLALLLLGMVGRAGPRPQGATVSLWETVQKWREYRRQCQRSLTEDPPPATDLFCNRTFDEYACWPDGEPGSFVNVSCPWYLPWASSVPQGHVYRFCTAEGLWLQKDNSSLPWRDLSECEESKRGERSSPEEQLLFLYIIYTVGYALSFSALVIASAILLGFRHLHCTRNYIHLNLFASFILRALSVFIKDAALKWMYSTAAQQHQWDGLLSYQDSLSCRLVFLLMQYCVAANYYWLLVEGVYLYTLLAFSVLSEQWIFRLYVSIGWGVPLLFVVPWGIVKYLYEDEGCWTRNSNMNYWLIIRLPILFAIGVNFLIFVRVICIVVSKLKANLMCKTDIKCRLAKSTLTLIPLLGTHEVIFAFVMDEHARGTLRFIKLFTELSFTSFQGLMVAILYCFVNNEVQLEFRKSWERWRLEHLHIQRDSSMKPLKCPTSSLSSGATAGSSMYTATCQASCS
Assay: qHTS of GLP-1 Receptor Agonists: LOPAC Validation (AID 624148);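 also: luminescence from a luciferase reporter switched on by cAMP; higher luminescence signal means agonism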
Conditions: GLP-1R agonist cell assay; series mostly up to 46.1 µM; activation: at the top concentration
Summary of the method: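 Agonism scored as increased luciferase luminescence driven by cAMP in HEK293 clones carrying GLP-1R. Cells settled 12 hours, received compound for 4-6 hr at 37 deg C, 5% CO2, and were read after 12 min detection reagent at RT.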
Also: 0% is about no effect.

| SMILES | activation |
| --- | --- |
| CN1CCN(CC(=O)N2c3ccccc3C(=O)Nc3cccnc32)CC1 | -1.65% |
| CN(C(=O)CCCOc1ccc2[nH]c(=O)ccc2c1)C1CCCCC1 | 19.5% |
| CCOC(=O)C1=C(C)NC(C)=C(C(=O)OC)C1c1cccc(Cl)c1Cl (configuration not stated) | 1.66% |
| Cc1cccc(C)c1NC(=O)C(C)N (configuration not stated) | -2.03% |
| CN(C)CCN(Cc1cccs1)c1ccccn1 | -1.94% |
| NS(=O)(=O)c1cc2c(cc1Cl)NC(C1CC3C=CC1C3)NS2(=O)=O (configuration not stated) | -1.33% |
| Cc1scc2c1N(C(=O)CN1CCN(C)CC1)c1ccccc1NC2=O | -1.53% |
| CCn1cc(C(=O)O)c(=O)c2cc3c(cc21)OCO3 | 1.12% |
| NCCCNCCSP(=O)(O)O | -1.52% |
| C(=C\c1ccccc1)/CN1CCN(C(c2ccccc2)c2ccccc2)CC1 | -0.682% |
| C[N+](C)(C)CCOC(N)=O | 9.99% |
| C[N+](C)(C)CCOC(=O)CCC(=O)OCC[N+](C)(C)C | -1.7% |
| CC(C)NNC(=O)c1ccncc1 | -1.47% |
| CCN1CCC[C@H]1CNC(=O)c1c(O)c(Cl)cc(Cl)c1OC | -1.78% |
| Cc1nc2ccccn2c(=O)c1CCN1CCC(C(=O)c2ccc(F)cc2)CC1 | -1.14% |
| C[C@]12CCC(=O)C=C1CC[C@@H]1[C@@H]2CC[C@@]2(C)[C@H]1CC[C@]2(O)C(=O)CO | -1.28% |
| CCN(CC)CCCN(c1ccccc1)C1Cc2ccccc2C1 | -1.47% |
| O=C(CCNNC(=O)c1ccncc1)NCc1ccccc1 | -1.82% |

| SMILES | activation |
| --- | --- |
| CC(C)[N+](C)(CCOC(=O)C1c2ccccc2Oc2ccccc21)C(C)C | -2.1% |
| Nc1c2c(nc3ccccc13)CCCC2O (configuration not stated) | -1.8% |
| NC(N)=NC(=O)Cc1c(Cl)cccc1Cl | 10.4% |
| COc1ccc(CCN(C)CCCC(C#N)(c2cc(OC)c(OC)c(OC)c2)C(C)C)cc1OC (configuration not stated) | 5.24% |
| CC(C)(C)c1ccc(C(=O)CCCN2CCC(OC(c3ccccc3)c3ccccc3)CC2)cc1 | -1.9% |
| CN(C)C/C=C(/c1ccc(Br)cc1)c1cccnc1 | 0.498% |
| C[N+](C)(C)CCCCCCCCCC[N+](C)(C)C | -1.83% |
| CN(C)CCOC(=O)COc1ccc(Cl)cc1 | 0.524% |
| OCCN1CCN(CCCN2c3ccccc3C=Cc3ccccc32)CC1 | -1.19% |
| COc1ccc2c(c1OC)C(=O)O[C@@H]2[C@H]1c2c(cc3c(c2OC)OCO3)CCN1C | 7.39% |
| O=C1NCN(c2ccccc2)C12CCN(CCCC(c1ccc(F)cc1)c1ccc(F)cc1)CC2 | -1.61% |
| CCN(Cc1ccncc1)C(=O)C(CO)c1ccccc1 (configuration not stated) | -0.775% |
| NC(=O)c1ncn([C@@H]2O[C@H](CO)[C@@H](O)[C@H]2O)c1O | 0.318% |
| NC(Cc1ccc(Cl)cc1)C(=O)O (configuration not stated) | -1.94% |
| CCN(CC)CCOCCOC(=O)C1(c2ccccc2)CCCC1 | -1.33% |
| CNCCC(Oc1ccccc1OC)c1ccccc1 (configuration not stated) | 0.763% |
| Cc1nc2sccn2c(=O)c1CCN1CCC(=C(c2ccc(F)cc2)c2ccc(F)cc2)CC1 | 2.54% |
| C#CCN(C)CCCOc1ccc(Cl)cc1Cl | -1.54% |

Test system: not listed separately
Assay: qHTS of Nrf2 Activators: LOPAC Validation (AID 624149)
Conditions: Nrf2/ARE reporter cell assay; series mostly up to 46.1 µM; activation: at the top concentration
Summary of the method: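 AREc32_Fluc cells, 1000/well in OPTI-MEM with 5% FBS, grown overnight, then exposed to compounds for 24 hr at 37 deg C, 5% CO2. ARE-driven firefly luciferase read by Steady-Glo luminescence after 30 min at RT.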

| SMILES | activation |
| --- | --- |
| CN1CCN(CC(=O)N2c3ccccc3C(=O)Nc3cccnc32)CC1 | -2.05% |
| CN(C(=O)CCCOc1ccc2[nH]c(=O)ccc2c1)C1CCCCC1 | 2.25% |
| CCOC(=O)C1=C(C)NC(C)=C(C(=O)OC)C1c1cccc(Cl)c1Cl (configuration not stated) | -1.99% |
| Cc1cccc(C)c1NC(=O)C(C)N (configuration not stated) | 0.671% |
| CN(C)CCN(Cc1cccs1)c1ccccn1 | 1.45% |
| NS(=O)(=O)c1cc2c(cc1Cl)NC(C1CC3C=CC1C3)NS2(=O)=O (configuration not stated) | -1.27% |
| Cc1scc2c1N(C(=O)CN1CCN(C)CC1)c1ccccc1NC2=O | -1.68% |
| CCn1cc(C(=O)O)c(=O)c2cc3c(cc21)OCO3 | -0.24% |
| NCCCNCCSP(=O)(O)O | 0.977% |
| C(=C\c1ccccc1)/CN1CCN(C(c2ccccc2)c2ccccc2)CC1 | -0.472% |
| C[N+](C)(C)CCOC(N)=O | 0.367% |
| C[N+](C)(C)CCOC(=O)CCC(=O)OCC[N+](C)(C)C | 0.897% |
| CC(C)NNC(=O)c1ccncc1 | 0.776% |
| CCN1CCC[C@H]1CNC(=O)c1c(O)c(Cl)cc(Cl)c1OC | -0.975% |
| Cc1nc2ccccn2c(=O)c1CCN1CCC(C(=O)c2ccc(F)cc2)CC1 | 1.15% |
| C[C@]12CCC(=O)C=C1CC[C@@H]1[C@@H]2CC[C@@]2(C)[C@H]1CC[C@]2(O)C(=O)CO | 0.839% |
| CCN(CC)CCCN(c1ccccc1)C1Cc2ccccc2C1 | -1.54% |
| O=C(CCNNC(=O)c1ccncc1)NCc1ccccc1 | -1.81% |

| SMILES | activation |
| --- | --- |
| CC(C)[N+](C)(CCOC(=O)C1c2ccccc2Oc2ccccc21)C(C)C | -2.41% |
| Nc1c2c(nc3ccccc13)CCCC2O (configuration not stated) | 0.795% |
| NC(N)=NC(=O)Cc1c(Cl)cccc1Cl | -2.19% |
| COc1ccc(CCN(C)CCCC(C#N)(c2cc(OC)c(OC)c(OC)c2)C(C)C)cc1OC (configuration not stated) | 0.995% |
| CC(C)(C)c1ccc(C(=O)CCCN2CCC(OC(c3ccccc3)c3ccccc3)CC2)cc1 | -1.38% |
| CN(C)C/C=C(/c1ccc(Br)cc1)c1cccnc1 | 0.667% |
| C[N+](C)(C)CCCCCCCCCC[N+](C)(C)C | -1.68% |
| CN(C)CCOC(=O)COc1ccc(Cl)cc1 | -0.941% |
| OCCN1CCN(CCCN2c3ccccc3C=Cc3ccccc32)CC1 | -1.82% |
| COc1ccc2c(c1OC)C(=O)O[C@@H]2[C@H]1c2c(cc3c(c2OC)OCO3)CCN1C | 0.667% |
| O=C1NCN(c2ccccc2)C12CCN(CCCC(c1ccc(F)cc1)c1ccc(F)cc1)CC2 | 1.56% |
| CCN(Cc1ccncc1)C(=O)C(CO)c1ccccc1 (configuration not stated) | -2.48% |
| NC(=O)c1ncn([C@@H]2O[C@H](CO)[C@@H](O)[C@H]2O)c1O | -0.814% |
| NC(Cc1ccc(Cl)cc1)C(=O)O (configuration not stated) | -1.88% |
| CCN(CC)CCOCCOC(=O)C1(c2ccccc2)CCCC1 | -1.93% |
| CNCCC(Oc1ccccc1OC)c1ccccc1 (configuration not stated) | -1.84% |
| Cc1nc2sccn2c(=O)c1CCN1CCC(=C(c2ccc(F)cc2)c2ccc(F)cc2)CC1 | -1.08% |
| C#CCN(C)CCCOc1ccc(Cl)cc1Cl | -1.43% |
